{"source": "PubChem BioAssay AID1508600", "about": "(Functional Genomics Laboratory (NCATS/FGL), 2020)", "note": "About 3,700 (7%) of roughly 53,000 sequences were called active.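 Rule for the calls: active = gene knockdowns whose robust z-score for IL-1 alpha signal is at least 2 or at most -2, so actives lie on both sides; inactive = the rest.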 The sample as a whole holds a higher share of actives than the screen did."}
{"experiment": "Components of the Cytosolic LPS Sensing Pathway: Gene Identification via Genome-wide siRNA Screen;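 note: robust z of the log signal after scaling to non-targeting control siRNA wells of the plate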", "conditions": "RAW264.7 macrophages, IL-1a HTRF, actives lie on both sides, screened at 100 nM (by protocol), cells primed 5 h with Pam3CSK4 first", "summary_of_the_method": "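RAW264.7; siRNA 100 nM final, RNAiMAX, 48h 37 degrees C; Pam3CSK4 5 h; LipidA + TransIT-TKO 24 h; IL-1a HTRF; CellTiter-Glo viability; robust z vs negative-control median.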"}
{"sequence": "GCAUGAGAGGUUUCAGUAUTT against Rnf150", "z-score": "0.454 (inactive)"}
{"sequence": "CCAAUUUACGACAAAUCGUTT against Entpd4", "z-score": "-0.56 (inactive)"}
{"sequence": "CGGAAGGAAGUGCCUAAACTT against Rcc2", "z-score": "0.668 (inactive)"}
{"sequence": "GGAGACUUUGAAAAAAGACTT against Mrps31", "z-score": "0.5 (inactive)"}
{"sequence": "GGAUUUUACAUUUCUACACTT against Tmprss15", "z-score": "2.14 (active)"}
{"sequence": "GGUAUUAAGUUCCUGUAAUTT against Ahcyl2", "z-score": "-1.62 (inactive)"}
{"sequence": "CCGACUCCAGUUGAAUGUUTT against Tgif2", "z-score": "-0.572 (inactive)"}
{"sequence": "CCAAGAAUGUUUCCAUGUUTT against Slc12a5", "z-score": "-1.68 (inactive)"}
{"sequence": "GGUUUGAAGAUGAUGCCUCTT against Nfkbil1", "z-score": "-0.848 (inactive)"}
{"sequence": "GGUGAUUGACAGAUUCUGATT against Nr4a1", "z-score": "-0.613 (inactive)"}
{"sequence": "GCUAGAGACGAGAAGAUGATT against Ano10", "z-score": "-2.47 (active)"}
{"sequence": "GGAAAGAUGUGGAAGUAAATT against Erc1", "z-score": "-0.977 (inactive)"}
{"sequence": "GGGAUCAAUGUCAUCCUUUTT against Nif3l1", "z-score": "-0.442 (inactive)"}
{"sequence": "GGUGAUCAGCAUGGUGGGUTT against Pold1", "z-score": "0.208 (inactive)"}
{"sequence": "GGGUUAAUCCCUAUCUCUUTT against Tfe3", "z-score": "0.419 (inactive)"}
{"sequence": "GGCACUGGGCAAACAUUAATT against Ptprcap", "z-score": "1.09 (inactive)"}
{"sequence": "GCAACUAGCGUGUGUUCCUTT against Arpc1a", "z-score": "2.4 (active)"}
{"sequence": "GGCAAUAACAUUCGGUAUUTT against Snrpd1", "z-score": "-2.29 (active)"}
{"sequence": "GGAGCAUUAUAUCAAUCCUTT against Zfp111", "z-score": "2.16 (active)"}
{"sequence": "CGGAGUAAACAAUACAGUCTT against Gnmt", "z-score": "2.26 (active)"}
{"sequence": "GGAAAAGAAGACAUUUCUCTT against Osbpl8", "z-score": "-0.565 (inactive)"}
{"sequence": "GCAGCUAAGAAGACCACUATT against Zfp185", "z-score": "2.15 (active)"}
{"sequence": "CCAUAGAGUGGAUAGUCAUTT against Rsl1", "z-score": "0.385 (inactive)"}
{"sequence": "GGAUGAAAAAUCAGUACUUTT against Aadac", "z-score": "-2.02 (active)"}
{"sequence": "GCACAUCUUGGACCGUUUCTT against Lhx3", "z-score": "0.851 (inactive)"}
{"sequence": "CGGUUUCUUACCAGCAAUUTT against Mgmt", "z-score": "-0.237 (inactive)"}
{"sequence": "GGCAACCUGCUGGUAAUCATT against Adrb3", "z-score": "3.53 (active)"}
{"sequence": "GGAUCAAGAAAAGAUGAAATT against Galnt1", "z-score": "-0.858 (inactive)"}
{"sequence": "GCCAUGAAUCCUAUCCGCATT against Ephb3", "z-score": "-0.967 (inactive)"}
{"sequence": "CGAGUGUUGAAUAUUGUGATT against Gpr65", "z-score": "0.158 (inactive)"}
{"sequence": "GGUAUUUGUAAAUUUGAGGTT against Atl1", "z-score": "0.309 (inactive)"}
{"sequence": "GGAAUGGUCCCUCCAAUGATT against Prpf40b", "z-score": "2.38 (active)"}
{"sequence": "CCUAAACUACAGGAAUUUATT against D830014E11Rik", "z-score": "-0.0293 (inactive)"}
{"sequence": "GCAUAUGACACCGUAUCAGTT against Gprc5d", "z-score": "0.914 (inactive)"}
{"sequence": "GGAGGAAACACAUCAUUUGTT against Tmem131", "z-score": "1.15 (inactive)"}
{"sequence": "GCCAAACGCAUCAUGGAAATT against Arglu1", "z-score": "-0.59 (inactive)"}
{"sequence": "GCAGAUCACCUUUUGUUUATT against Gdap2", "z-score": "0.767 (inactive)"}
{"sequence": "GCCACGACACGAUGACAUATT against Plcxd1", "z-score": "0.918 (inactive)"}
{"sequence": "GGAAAACUAACCAAAAUAGTT against F3", "z-score": "1.45 (inactive)"}
{"sequence": "GCGCACAACAGACUUCUAUTT against Epm2a", "z-score": "0.0628 (inactive)"}
{"sequence": "GCCGUUUACCUUAGUCUGUTT against Cyb5rl", "z-score": "0.00283 (inactive)"}
{"sequence": "GGAAUUGACUUUAAGACAATT against Boll", "z-score": "-0.413 (inactive)"}
{"sequence": "GCUUUUCGGAGCUCUAUAUTT against Sipa1", "z-score": "-2.23 (active)"}
{"sequence": "CCUGGAUCAGCAAUCCACATT against Lpxn", "z-score": "-0.503 (inactive)"}
{"sequence": "GGAGGAAAGAAGUCCUACATT against Rnase2b", "z-score": "-0.835 (inactive)"}
{"sequence": "GCGAUCAAAAAAGUUGCCUTT against Arhgap44", "z-score": "-0.387 (inactive)"}
{"sequence": "GGCCAGUGGGAAGUGAAGATT against Sec13", "z-score": "0.124 (inactive)"}
{"sequence": "GGAAAUUGUUGUUUCCCGUTT against Sf3b3", "z-score": "-1.45 (inactive)"}
{"sequence": "GGUGUACAACUCCUAUAGGTT against P2ry13", "z-score": "0.24 (inactive)"}
{"sequence": "GGUCCGGUCUCAGACUUCATT against Ift27", "z-score": "1.16 (inactive)"}
{"sequence": "GGUAUGAGUACAAAUACUGTT against Tek", "z-score": "1.97 (inactive)"}
{"sequence": "GCGUGAGUCCCUAUAUGAATT against Tmem177", "z-score": "2.98 (active)"}
{"sequence": "CGGAAAUGUAAGUACUUUATT against Taf13", "z-score": "2.25 (active)"}
{"sequence": "GGAUGAAAGAAAAGAAACUTT against Hoxd11", "z-score": "-0.335 (inactive)"}
{"sequence": "GCAUCAUUAUCUUACCAACTT against Olfr826", "z-score": "-0.994 (inactive)"}
{"sequence": "GGUCGUAUGGUGCUCAAGATT against Pira1", "z-score": "-1.76 (inactive)"}
{"sequence": "CCCAUGAUAAUGAAUUAGCTT against Olfr378", "z-score": "-0.537 (inactive)"}
{"sequence": "GGAGGCAUGCCCUAUGAAUTT against Zfp11", "z-score": "1.4 (inactive)"}
{"sequence": "CCAGCCUUCAAUUGUGGUCTT against Scn1b", "z-score": "0.672 (inactive)"}
{"sequence": "GCCAAGCUUAAGAACUUAATT against Oas3", "z-score": "1.51 (inactive)"}
{"sequence": "GGAUGCCUAUCACAAGCAGTT against Pacsin1", "z-score": "-0.478 (inactive)"}
{"sequence": "GGCUUAAGUAUUUUUCUGATT against Aktip", "z-score": "-0.269 (inactive)"}
{"sequence": "CCGAUUAGAAAAGACCAAATT against Ccdc25", "z-score": "0.727 (inactive)"}
{"sequence": "GGAGCUUGACAUUCUGGAATT against Tmco4", "z-score": "0.766 (inactive)"}
{"sequence": "GGCACAAGAUUAUUUAAGUTT against Tmem68", "z-score": "0.362 (inactive)"}
{"sequence": "CACGGUACAGUACGAUUGATT against Rcan2", "z-score": "0.143 (inactive)"}
{"sequence": "GGUGGAUAUUCCAUCUAUUTT against Snx14", "z-score": "2.76 (active)"}
{"sequence": "GGGCUGUGAUAUGCAACUCTT against Teddm2", "z-score": "-0.988 (inactive)"}
{"sequence": "GCCCUCUUGUGAUUAAGCATT against Esr1", "z-score": "-0.959 (inactive)"}
{"sequence": "GGCAUUGACCCUUCUUGGATT against Stam2", "z-score": "-0.395 (inactive)"}
{"sequence": "CCCUUUAAUACAUACAGUUTT against Mesp2", "z-score": "1.14 (inactive)"}
{"sequence": "CCAGAUACCCAUAAUAUCUTT against Mbnl1", "z-score": "-0.604 (inactive)"}
{"sequence": "GGACCUCACAAGUGUUUAUTT against Pola1", "z-score": "-0.837 (inactive)"}
{"sequence": "CCACAGUCUAUUCAAACUUTT against Ncapd3", "z-score": "-1.12 (inactive)"}
{"sequence": "CGAGGUGCUAAUCUGGCCUTT against Dctpp1", "z-score": "0.241 (inactive)"}
{"sequence": "GCGUGAUUGACAACUGGUUTT against Cphx1", "z-score": "0.236 (inactive)"}
{"sequence": "CCUUAUGAGUCUUACGACUTT against Zfp326", "z-score": "1.15 (inactive)"}
{"sequence": "GGCAGAGAGUCUACAUAUGTT against Bcar3", "z-score": "-0.272 (inactive)"}
{"sequence": "GGACAUCGAAGUCCAACACTT against Plekhm1", "z-score": "-0.501 (inactive)"}
{"sequence": "GCCCUGUUUACACCUCUGATT against Sec23a", "z-score": "-1.38 (inactive)"}
{"sequence": "GGGUACCUGUCCAAGGUCATT against Mfn2", "z-score": "0.849 (inactive)"}
{"sequence": "CCAGAUUAUCCGUUUAAACTT against Ube2e2", "z-score": "0.242 (inactive)"}
{"sequence": "GGUAUGAGCUGAUCAAGUATT against Slc27a2", "z-score": "1.67 (inactive)"}
{"sequence": "CGAUAUUUAUCAUGAGUGCTT against Nlrp9c", "z-score": "-1.9 (inactive)"}
{"sequence": "GGAACAAAGAUUGAGAGAATT against Sltm", "z-score": "-1.62 (inactive)"}
{"sequence": "GCUGGAUUAUUUGAGAGUCTT against Trim62", "z-score": "2.17 (active)"}
{"sequence": "GCAUUCCAACGGAUUUAAUTT against Dag1", "z-score": "2.21 (active)"}
{"sequence": "GGAUCAGAUCUUGUGUGACTT against Trim16", "z-score": "-0.602 (inactive)"}
{"sequence": "GGAGGCUAUCAGAAGCAUCTT against C130021I20Rik", "z-score": "0.762 (inactive)"}
{"sequence": "CGGCACUGUCAUAAGUGUGTT against Utp4", "z-score": "2.39 (active)"}
{"sequence": "CCAAAGAUACCAUUUUGCATT against Lypd8", "z-score": "0.599 (inactive)"}
{"sequence": "CGGUGCUUGCUUCUAUGUGTT against Olfr642", "z-score": "0.201 (inactive)"}
{"sequence": "GGGAUGCUUUUGGCCCAAATT against Rita1", "z-score": "0.901 (inactive)"}
{"sequence": "CCCAGUUGCUAUGCUUGACTT against Defb37", "z-score": "1.68 (inactive)"}
{"sequence": "GGAAAGAAACUAAGGAAAATT against Arhgap15", "z-score": "0.628 (inactive)"}
{"sequence": "GCCAGGAUAUGGAUAUGCATT against 1520401A03Rik", "z-score": "-2.06 (active)"}
{"sequence": "CGAUGACGGGAAAUAAUUUTT against Snx4", "z-score": "-0.663 (inactive)"}
{"sequence": "GGCUCUUGUCACAUGAUCATT against Jagn1", "z-score": "-1.77 (inactive)"}
{"sequence": "GGAUUUGAUUCCGCCAACGTT against Pon2", "z-score": "-2.03 (active)"}
{"sequence": "GCUGUUAAACGAAAUGUACTT against Esx1", "z-score": "-0.298 (inactive)"}
{"sequence": "GGUUCUUAGGAGUUAACUCTT against Klf16", "z-score": "2.71 (active)"}
{"sequence": "GCGCGAUAGAUUUUGUUUATT against Ier5l", "z-score": "-0.427 (inactive)"}
{"sequence": "GCUACUAUCACAUAUGCACTT against Olfr1122", "z-score": "-2.09 (active)"}
{"sequence": "GCUACAGAAACCCGGGUAGTT against Jsrp1", "z-score": "-1.46 (inactive)"}
{"sequence": "GGGCAACAAGGAGUACUCATT against Prss45", "z-score": "-1.88 (inactive)"}
{"sequence": "GCUCAUCGUGUUUUCAACCTT against Cbr3", "z-score": "-0.034 (inactive)"}
{"sequence": "GGAGCUAAGGGAACAAUUATT against Psmc6", "z-score": "-2.1 (active)"}
{"sequence": "GCCUGUUCGGUGUUCAACUTT against Etv3", "z-score": "0.808 (inactive)"}
